# Test results published in PubChem BioAssay (NCATS).
# Several values for one entry are separate records, joined by “and”; a condition that tells them apart may be missing. Equal entries are not always repeated. Records with an inconclusive call do not appear. A call without a number means that no potency is given here. Some compounds were tested as several samples or in several runs, with calls that do not always agree. Activity calls are given as the source filed them. Calls follow the shape of the dose curve; as a rule, active = well fitted curve in the direction sought with a large enough effect; inconclusive = small, poorly fitted or top-dose-only effect, or another doubt; inactive = no such curve, though single readings can be large; an effect the other way counts as inactive or inconclusive.
# What was measured:
# [1] = Primary qHTS for inhibitors of nuclear receptor binding SET domain protein 2 (NSD2) in an isogenic RCH-ACV NSD2 p.E1099K mutant (9B) (AID 1645876); details: RCH-ACV NSD2 E1099K (9B) viability, CellTiter-Glo, 72 h; series mostly up to 44.9 µM; also: nearly all actives have a fitted effect of over 70% in size; also: potency is read from the fitted curve at half-maximal effect
# [2] = molecular target: Papain (Carica papaya) (UniProt P00784); assay: Primary qHTS assay for inhibitors of the protease papain (AID 1645873); details: papain Z-FR-AMC cleavage, AMC fluorescence; series mostly up to 49.8 µM;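 also: papain turnover of Z-FR-AMC read as the AMC fluorescence gain over 10 min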
# Sequence of Papain (Carica papaya) (P00784 whole entry, looked up): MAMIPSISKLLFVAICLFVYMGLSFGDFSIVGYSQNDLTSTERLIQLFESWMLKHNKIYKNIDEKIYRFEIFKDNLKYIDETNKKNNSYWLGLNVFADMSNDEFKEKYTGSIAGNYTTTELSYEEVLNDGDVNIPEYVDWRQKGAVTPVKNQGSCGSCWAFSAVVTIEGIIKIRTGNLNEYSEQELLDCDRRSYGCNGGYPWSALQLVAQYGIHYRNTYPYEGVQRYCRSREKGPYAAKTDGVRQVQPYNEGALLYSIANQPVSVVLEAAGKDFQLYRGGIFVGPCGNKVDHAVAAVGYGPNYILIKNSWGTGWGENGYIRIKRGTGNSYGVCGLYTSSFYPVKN
# [3] = molecular target: Catechol O-methyltransferase (Homo sapiens) (UniProt P21964); assay: Confirmatory Screen for Target Class Profiling of Small Molecule Inhibitors of Methyltransferases (AID 1745852); details: MTase-Glo luminescence, SAH detection, recombinant enzyme; measured here: COMT max response; stronger effect = lower value
# Sequence of Catechol O-methyltransferase (Homo sapiens) (P21964 whole entry, looked up, the tested form may be a part): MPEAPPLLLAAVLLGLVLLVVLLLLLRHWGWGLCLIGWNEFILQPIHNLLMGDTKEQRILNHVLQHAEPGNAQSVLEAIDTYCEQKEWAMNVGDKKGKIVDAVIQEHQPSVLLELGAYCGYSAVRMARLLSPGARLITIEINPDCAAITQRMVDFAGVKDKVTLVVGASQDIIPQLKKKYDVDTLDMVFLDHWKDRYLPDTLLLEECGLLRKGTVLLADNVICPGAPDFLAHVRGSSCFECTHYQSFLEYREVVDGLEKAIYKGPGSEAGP
# [4] = Primary qHTS for inhibitors of nuclear receptor binding SET domain protein 2 (NSD2) in an RCH-ACV wild type WT cells (2C) (AID 1645877); details: RCH-ACV (leukaemia line) NSD2 WT (2C) viability, CellTiter-Glo, 72 h; series mostly up to 44.9 µM; also: nearly all actives have a fitted effect of over 70% in size; also: potency is read from the fitted curve at half-maximal effect
# [5] = molecular target: Rap guanine nucleotide exchange factor 3 (Homo sapiens) (UniProt O95398); assay: Confirmatory qHTS for antagonist of cAMP-regulated guanine nucleotide exchange factor 3 (EPAC1) (AID 1645880); details: EPAC1 Rap1B-BODIPY-GDP exchange, fluorescence; series mostly up to 115 µM; also: potency is read from the fitted curve at half-maximal effect; nearly all actives have a fitted effect of over 55% in size
# Sequence of Rap guanine nucleotide exchange factor 3 (Homo sapiens) (O95398 whole entry, looked up): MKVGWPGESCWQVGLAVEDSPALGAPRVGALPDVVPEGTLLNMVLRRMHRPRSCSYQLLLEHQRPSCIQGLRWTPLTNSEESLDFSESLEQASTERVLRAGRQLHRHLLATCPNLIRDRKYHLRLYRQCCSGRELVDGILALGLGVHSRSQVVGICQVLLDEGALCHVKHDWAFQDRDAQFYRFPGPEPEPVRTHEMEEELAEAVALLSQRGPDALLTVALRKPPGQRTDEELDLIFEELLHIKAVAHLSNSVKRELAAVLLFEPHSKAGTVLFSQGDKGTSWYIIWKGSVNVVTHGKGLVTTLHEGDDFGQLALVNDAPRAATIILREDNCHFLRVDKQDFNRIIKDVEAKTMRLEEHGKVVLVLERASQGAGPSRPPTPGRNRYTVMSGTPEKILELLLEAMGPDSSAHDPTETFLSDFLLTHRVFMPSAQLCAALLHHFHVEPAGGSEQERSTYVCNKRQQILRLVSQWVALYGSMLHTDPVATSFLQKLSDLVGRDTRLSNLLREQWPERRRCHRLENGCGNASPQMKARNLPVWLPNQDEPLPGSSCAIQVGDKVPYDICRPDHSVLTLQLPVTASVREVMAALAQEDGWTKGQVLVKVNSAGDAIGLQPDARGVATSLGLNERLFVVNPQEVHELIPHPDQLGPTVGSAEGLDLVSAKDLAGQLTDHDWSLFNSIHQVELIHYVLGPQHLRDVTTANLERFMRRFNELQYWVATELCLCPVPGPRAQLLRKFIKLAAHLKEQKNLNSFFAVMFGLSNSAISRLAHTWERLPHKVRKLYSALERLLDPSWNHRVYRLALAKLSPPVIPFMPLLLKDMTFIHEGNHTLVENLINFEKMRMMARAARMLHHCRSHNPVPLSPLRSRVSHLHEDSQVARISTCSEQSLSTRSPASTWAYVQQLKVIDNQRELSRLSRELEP
# Method in brief: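 Nucleotide exchange uses 100 nM EPAC1, 250 nM RAP1B-BODIPY-GDP and 50 uM GDP, with compounds in a concentration-titration series. After 5 min at room temperature, fluorescence (480 nm ex/540 nm em) is read every 5 min for 30 min. Data are normalized to control ATA and DMSO.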
# [6] = molecular target: Rap guanine nucleotide exchange factor 3 (Homo sapiens) (UniProt O95398); assay: Confirmatory qHTS for agonist of cAMP-regulated guanine nucleotide exchange factor 3 (EPAC1) (AID 1645881); details: EPAC1 Rap1B BODIPY-GDP exchange fluorescence, 100% = cAMP control response; series mostly up to 154 µM;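 also: EPAC1 catalysed release of BODIPY-GDP from Rap1B seen as fluorescence loss; nearly all actives have a fitted effect of over 75% in size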
# [7] = molecular target: Rap guanine nucleotide exchange factor 4 (Homo sapiens) (UniProt Q8WZA2); assay: Confirmatory qHTS for agonist of cAMP-regulated guanine nucleotide exchange factor 4 (EPAC2) (AID 1645884); details: EPAC2 GEF activity, Rap1B-BODIPY-GDP fluorescence, percent relative to cAMP agonist control; series mostly up to 154 µM;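 also: nucleotide exchange releases bodipy-GDP from Rap1 and this lowers its fluorescence; nearly all actives have a fitted effect of over 65% in size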
# Sequence of Rap guanine nucleotide exchange factor 4 (Homo sapiens) (Q8WZA2 whole entry, looked up): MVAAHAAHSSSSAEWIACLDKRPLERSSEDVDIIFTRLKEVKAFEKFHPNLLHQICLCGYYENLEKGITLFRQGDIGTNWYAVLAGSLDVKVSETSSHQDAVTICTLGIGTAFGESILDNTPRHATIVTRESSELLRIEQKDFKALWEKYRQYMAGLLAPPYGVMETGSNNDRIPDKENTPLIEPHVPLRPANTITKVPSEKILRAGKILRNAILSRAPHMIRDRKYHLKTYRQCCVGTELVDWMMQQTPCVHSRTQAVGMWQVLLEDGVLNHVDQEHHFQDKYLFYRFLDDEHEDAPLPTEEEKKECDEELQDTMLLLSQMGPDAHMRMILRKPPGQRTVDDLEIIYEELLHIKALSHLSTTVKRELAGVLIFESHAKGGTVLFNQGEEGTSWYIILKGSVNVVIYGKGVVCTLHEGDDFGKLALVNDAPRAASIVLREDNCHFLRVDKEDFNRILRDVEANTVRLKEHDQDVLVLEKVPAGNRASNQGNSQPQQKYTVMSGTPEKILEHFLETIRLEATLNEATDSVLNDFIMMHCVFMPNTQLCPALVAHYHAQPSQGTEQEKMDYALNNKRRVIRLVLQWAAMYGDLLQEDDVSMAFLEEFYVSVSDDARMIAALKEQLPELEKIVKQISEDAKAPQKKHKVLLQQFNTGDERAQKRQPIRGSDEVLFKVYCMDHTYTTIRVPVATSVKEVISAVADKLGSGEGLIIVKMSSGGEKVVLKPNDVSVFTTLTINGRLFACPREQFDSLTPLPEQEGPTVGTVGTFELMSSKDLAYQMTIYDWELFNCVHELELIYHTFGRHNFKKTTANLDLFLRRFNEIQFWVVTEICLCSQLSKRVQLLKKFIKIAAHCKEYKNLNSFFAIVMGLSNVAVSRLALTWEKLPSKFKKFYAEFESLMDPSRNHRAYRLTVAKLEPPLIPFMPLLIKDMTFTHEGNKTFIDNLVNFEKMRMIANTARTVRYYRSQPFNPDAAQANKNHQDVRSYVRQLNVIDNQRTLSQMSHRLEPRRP
# [8] = molecular target: Rap guanine nucleotide exchange factor 4 (Homo sapiens) (UniProt Q8WZA2); assay: Confirmatory qHTS for antagonist of cAMP-regulated guanine nucleotide exchange factor 4 (EPAC2) (AID 1645885); details: EPAC2 Rap1B-BODIPY-GDP exchange fluorescence, biochemical; series mostly up to 12.7 µM; also: potency is read from the fitted curve at half-maximal effect; nearly all actives have a fitted effect of over 25% in size
smiles,measurement,setting,value
CCN(CC)CCN1C(=O)CN=C(c2ccccc2F)c2cc(Cl)ccc21,Potency,[1],inactive
CCC1(C2=NCCN2)Cc2ccccc2O1 (centres undefined),Potency,[2],inactive
CC[C@@H](CO)NC(=O)[C@@H]1C=C2c3cccc4c3c(cn4C)C[C@H]2N(C)C1,Potency,[2],inactive
same,activity,[3],1.79%
Cc1sc2c(c1C)C(c1ccc(Cl)cc1)=N[C@@H](CC(=O)OC(C)(C)C)c1nnc(C)n1-2,Potency,[1],0.372 µM (active)
same,Potency,[4],0.263 µM (active)
CCOP(=S)(OCC)Oc1cc(C)nc(C(C)C)n1,Potency,[1],inactive
same,Potency,[4],inactive
O=C(O)P(=O)(O)O,Potency,[1],inactive
same,Potency,[4],inactive
CO[C@]12CC[C@@]3(C[C@@H]1[C@](C)(O)C(C)(C)C)[C@@H]1Cc4ccc(O)c5c4[C@@]3(CCN1CC1CC1)[C@H]2O5,Potency,[1],6.05 µM (active)
same,Potency,[4],6.79 µM (active)
C[C@]12CCC(=O)C(O)=C1CC[C@@H]1[C@@H]2CC[C@]2(C)C(=O)CC[C@@H]12,Potency,[1],inactive
same,Potency,[4],inactive
Clc1cccc(N2CCNCC2)c1,Potency,[1],inactive
same,Potency,[4],inactive
C[C@]12C/C(=C/O)C(=O)C[C@@H]1CC[C@@H]1[C@@H]2CC[C@@]2(C)[C@H]1CC[C@]2(C)O,Potency,[1],13.3 µM (active)
same,Potency,[4],23.7 µM (active)
CC(C)CC(N(C)C)C1(c2ccc(Cl)cc2)CCC1 (centres undefined),Potency,[1],inactive
N[C@@H]1C[C@H]1c1ccccc1,Potency,[1],inactive
O=C(NC(O)C(Cl)(Cl)Cl)NC(O)C(Cl)(Cl)Cl (centres undefined),Potency,[1],inactive
same,Potency,[4],inactive
Clc1ccc(CCC(Cn2ccnc2)Sc2c(Cl)cccc2Cl)cc1 (centres undefined),Potency,[1],18.8 µM (active) and 18.6 µM (active)
same,Potency,[4],11.9 µM (active) and 20.9 µM (active)
Oc1ccc(Cl)cc1Cc1ccccc1,Potency,[1],24.6 µM (active)
same,Potency,[4],34.7 µM (active)
Oc1cccc2cccnc12,Potency,[1],15.4 µM (active) and inactive
same,Potency,[4],34.4 µM (active) and inactive
C=C1C[C@@H]2[C@H](CC[C@]3(C)C(=O)CC[C@@H]23)[C@@]2(C)C=CC(=O)C=C12,Potency,[1],16.8 µM (active) and 26.3 µM (active)
same,Potency,[4],11.9 µM (active) and 18.6 µM (active)
CC[N+]1(C)CCCC(OC(=O)C(O)(c2ccccc2)c2ccccc2)C1 (centres undefined),Potency,[1],inactive
same,Potency,[4],inactive
CCN(CC)CCOC(=O)C(O)(c1ccccc1)c1ccccc1,Potency,[1],inactive
same,Potency,[4],inactive
CC1NCCOC1c1ccccc1 (centres undefined),Potency,[1],inactive
same,Potency,[4],inactive
CN(C)[C@@H]1C(=O)C(C(N)=O)=C(O)[C@@]2(O)C(=O)C3=C(O)c4c(O)cccc4[C@@](C)(O)[C@H]3C[C@@H]12,Potency,[1],inactive
same,Potency,[4],inactive
C=CCN1CC[C@]23c4c5ccc(O)c4O[C@H]2C(=O)CC[C@@]3(O)[C@H]1C5,Potency,[1],inactive
CCCC(C)(COC(N)=O)COC(=O)NC(C)C (centres undefined),Potency,[1],inactive
same,Potency,[4],inactive
CC[C@@H](CO)NC(=O)[C@@H]1C=C2c3cccc4[nH]cc(c34)C[C@H]2N(C)C1,Potency,[1],inactive
same,Potency,[4],inactive
NP(N)(=O)NC(=O)c1ccc(F)cc1,Potency,[1],inactive
same,Potency,[4],inactive
Cn1cc(C2=C(c3cn(C4CCN(Cc5ccccn5)CC4)c4ccccc34)C(=O)NC2=O)c2ccccc21,Potency,[1],inactive and 16.4 µM (active)
same,Potency,[4],inactive
CCC(COC(=O)c1cc(OC)c(OC)c(OC)c1)(c1ccccc1)N(C)C (centres undefined),Potency,[1],inactive
same,Potency,[4],inactive
CCN(C(C)=O)c1cccc(-c2ccnc3c(C#N)cnn23)c1,Potency,[1],inactive
COC[C@@H](NC(C)=O)C(=O)NCc1ccccc1,Potency,[1],inactive
same,Potency,[4],inactive
C#CCOC(C(=O)OCCN(C)C)(c1ccccc1)c1ccccc1,Potency,[1],inactive
same,Potency,[4],inactive
COc1ccc(Cc2nccc3cc(OC)c(OC)cc23)cc1OC,Potency,[1],11.8 µM (active)
same,Potency,[4],5.25 µM (active)
CCC(C(N)=O)N1CCCC1=O (centres undefined),Potency,[1],inactive
same,Potency,[4],inactive
CC(C)(N)Cc1ccc(Cl)cc1,Potency,[1],inactive
same,Potency,[4],inactive
O=[N+]([O-])c1cc([As](=O)(O)O)ccc1O,Potency,[1],inactive
O=P1(NCCCl)OCCCN1CCCl (centres undefined),Potency,[1],inactive
same,Potency,[4],inactive
Oc1ccccc1-c1ccccc1,Potency,[1],inactive
same,Potency,[4],inactive
CNC(=O)c1ccc(N2C(=S)N(c3ccc(C#N)c(C(F)(F)F)c3)C(=O)C23CCC3)cc1F,Potency,[4],16.6 µM (active)
N[C@@H](Cc1ccc(Oc2cc(I)c(O)c(I)c2)c(I)c1)C(=O)O,Potency,[1],inactive
same,Potency,[4],inactive
COc1ccc2c(c1OC)CN1CCc3cc4c(cc3C1C2)OCO4 (centres undefined),Potency,[4],10.6 µM (active)
CC(C)(C)NCC(O)c1cc(Cl)c(N)c(Cl)c1 (centres undefined),Potency,[1],inactive
same,Potency,[4],inactive
CN1CCN(C(=O)O[C@H]2c3nccnc3C(=O)N2c2ccc(Cl)cn2)CC1,Potency,[1],inactive
same,Potency,[4],inactive
C[C@]12CC[C@H]3[C@@H](CCC4=CC(=O)CC[C@@H]43)[C@@H]1CC[C@@H]2OC(=O)CCc1ccccc1,Potency,[4],inactive
O=c1oc2ccccc2c(O)c1C(CC(O)c1ccc(-c2ccc(Br)cc2)cc1)c1ccccc1 (centres undefined),Potency,[1],inactive
same,Potency,[5],15.7 µM (active)
same,outcome,[6],inactive
same,outcome,[7],inactive
same,Potency,[8],44.1 µM (active)
CNC(=O)N1N=C(c2ccc(N)cc2)c2cc3c(cc2CC1C)OCO3 (centres undefined),Potency,[1],3.65 µM (active)
same,Potency,[4],2.05 µM (active)
O=C1CC[C@@]2(O)[C@H]3Cc4ccc(O)c5c4[C@@]2(CCN3CC2CC2)[C@H]1O5,Potency,[1],inactive
same,Potency,[4],inactive
Oc1cc(Cl)ccc1Oc1ccc(Cl)cc1Cl,Potency,[1],6.24 µM (active)
same,Potency,[4],6.24 µM (active)
same,outcome,[6],inactive
same,Potency,[8],52 µM (active)
C=C1CC[C@@]2(O)[C@H]3Cc4ccc(O)c5c4[C@@]2(CCN3CC2CC2)[C@H]1O5,Potency,[1],inactive
same,Potency,[4],inactive
